# Among all 11,000 compounds or so, about 310 (2.8%) were called active. Cut-off read from the data, not from the text of the source: active = activity change below about -85%; inactive = the rest. The sample as a whole holds a higher share of actives than the screen did.
# Tested on: intestinal alkaline phosphatase [Mus musculus]
# Experiment: mouse intestinal phosphatase enzyme activation – biochemical, luminescence, single concentration, confirmation (AID 434970)
# Conditions: purified mouse IAP, CDP-Star luminescence, 30 min, at 10 µM; activation factor: measured here: IAP activation factor, stronger effect = higher value; activity change, negative = activation: stronger effect = lower value
Compound,activation factor,"activity change, negative = activation"
C[C@@H]1CN([C@@H](C)CO)C(=O)Cc2cc(NC(=O)Nc3cccc4ccccc34)ccc2O[C@@H]1CN(C)S(C)(=O)=O,1.46,-46.2% (inactive)
CC(=O)NC1CC2CCCC(C1)N2C(=O)Nc1ccc(Cl)c(C(F)(F)F)c1 (centres undefined),1.13,-13% (inactive)
COc1cccc(NC(=O)N2CCCC2C(=O)NC(C)C)c1 (centres undefined),0.971,2.9% (inactive)
O=C(COc1c(F)c(F)cc(F)c1F)NC(=O)NC1CCCC1,1.08,-7.8% (inactive)
CC(C)(C)c1ccc(OCc2nc(-c3ccccn3)no2)c(Br)c1,0.924,7.55% (inactive)
O=C(NCc1ccccn1)NC12CC3CC(CC(C3)C1)C2,1.06,-6.25% (inactive)
CN1CCN(C(=O)c2ccc3c(c2)OCCO3)CC1,0.959,4.15% (inactive)
COc1ccccc1NC(=O)c1cc(S(=O)(=O)N2CCOCC2)ccc1Cl,0.877,12.2% (inactive)
COc1ccc2c(c1OC)C(=O)N(c1ccc(C)c(C)c1)C2=O,0.976,2.45% (inactive)
CCOC(=O)/C(C#N)=C\c1ccco1,1.12,-11.7% (inactive)
CCOC(=O)C1=C(C)N(C[C@@H]2CC[C@@H](Cc3ccc(-c4ccccc4)cc3)O2)C(=O)NC1c1ccc(C(F)(F)F)cc1 (some centres undefined),0.924,7.6% (inactive)
O=C(C1CCCN1C(=O)c1cccs1)N1CCN(Cc2ccc3c(c2)OCO3)CC1 (centres undefined),0.924,7.55% (inactive)
COc1ccc(CCNC(=O)c2cc(-c3cc(Cl)cc(Cl)c3)oc2C)cc1,2.07,-107% (active)
S=C(NCCc1ccc(Cl)cc1)Nc1ccc(Cl)cc1Cl,1.36,-36.1% (inactive)
CCn1ncc(CN2CCC(C(=O)Nc3cccc(-c4cccc(F)c4)c3)CC2)c1C,2.83,-183% (active)
CC1CCN(C(=O)c2ccc(NC(=O)C3CCCO3)cc2)CC1 (centres undefined),1.06,-5.95% (inactive)
Cc1ccc(C)c(CN2CCC(CNC(=O)Nc3ccc(C)c(C)c3)CC2)c1,2.21,-121% (active)
O=C(CSc1nnc(C2CC2)n1Cc1ccccc1)NCc1ccccc1,1.05,-5% (inactive)
COc1ccc(-c2noc(CCC(=O)N3CCN(c4ccc(F)cc4)CC3)n2)cc1,1.1,-10.3% (inactive)
C[C@H]1CN([C@@H](C)CO)C(=O)c2cccc(NC(=O)Nc3ccc(C(F)(F)F)cc3)c2O[C@@H]1CN(C)S(=O)(=O)c1ccc(Cl)cc1,1.47,-46.7% (inactive)
CC(=O)c1c(C)[nH]c(C(=O)N2CCN(c3cc(Cl)ccc3C)CC2)c1C,1.14,-13.5% (inactive)

Compound,activation factor,"activity change, negative = activation"
COc1ccc(NC(=O)Nc2ccc3c(c2)C(=O)N([C@H](C)CO)C[C@H](C)[C@@H](CN(C)C(=O)Nc2ccc4c(c2)OCO4)O3)cc1,1.63,-62.9% (inactive)
O=C(NCc1ccccc1)NC1(C(=O)N2CCCC2)CCCCC1,0.94,6% (inactive)
Cn1nc(OCc2ccccc2)ccc1=O,0.947,5.35% (inactive)
COc1cccc(NS(=O)(=O)Cc2ccccc2)c1,0.904,9.6% (inactive)
COc1ccc(OC)c(N)c1,0.877,12.3% (inactive)
COc1ccc(CN2C3CCCC2CC(NC(=O)Nc2ccccc2C)C3)cc1 (centres undefined),2.43,-143% (active)
CCn1c2ccccc2c2cc(NC(=O)C3CCN(S(=O)(=O)c4cccs4)CC3)ccc21,1.53,-52.7% (inactive)
Cc1ccc(C)c(CN2CCC(CNC(=O)Nc3ccc(Cl)cc3)CC2)c1,2.23,-123% (active)
Cc1ccc2c(Cl)c(C(=O)Nc3cc(C)on3)sc2c1,0.873,12.6% (inactive)
Cc1ccc(NC(=S)NC2CCSc3ccccc32)cc1C (centres undefined),2.71,-172% (active)
COc1ccc2c(c1)[nH]c1c(=O)n(CCc3cnc[nH]3)cnc12,1.02,-1.9% (inactive)
COc1cc2c(c(OC)c1OC)C(c1ccccc1C)CC(=O)O2 (centres undefined),1.07,-6.55% (inactive)
Cc1ccc(C(=O)Nc2nncs2)cc1S(=O)(=O)N1CCOCC1,0.927,7.35% (inactive)
Cc1ccc(C)c(N(C)C(=O)c2coc(=O)c3ccccc23)c1,0.967,3.3% (inactive)
Cc1ccc(CNC(=O)c2cc(-c3ccccc3)nn2Cc2cc(C)no2)cc1,2.26,-126% (active)
COc1ccccc1NC(=S)NCCC(c1ccccc1)c1ccccc1,1.39,-38.9% (inactive)
O=C(c1cccs1)n1nc(-c2ccccc2)nc1NCc1ccco1,0.857,14.4% (inactive)
S=C(Nc1cc(Cl)cc(Cl)c1)NC1CCN(Cc2ccccc2)CC1,1.54,-53.5% (inactive)
COc1cc(OC)c(C2N(c3ccccn3)C(=O)C3CCCN32)cc1OC (centres undefined),1.11,-10.6% (inactive)
Cc1ccc(S(=O)(=O)N2CCC(C(=O)N[C@@H](C)C(=O)NC3CCCCC3)CC2)cc1,1.09,-8.65% (inactive)
COc1ccc(Cl)cc1NC(=S)NCCC(c1ccccc1)c1ccccc1,2.07,-107% (active)

# From PubChem BioAssay AID434970 (Sanford-Burnham Center for Chemical Genomics, 2010)
